# Sampled rows, rich in hits. Any-hit rate of the full collection: about 18%.
# TDP1 cell CPT: DT40-hTDP1 cell growth loss with CPT; chicken DT40 Tdp1-/-;hTDP1 cells + 20 nM CPT, ATP luminescence, 48 h; Potency, µM (top dose mostly 46.2 µM), most hits filed as inhibitors; 420,000 tested, 12% active; AID 686979; further: nearly all actives have a fitted effect of over 55% in size
#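 Chicken DT40 Tdp1-/- cells stably complemented with human TDP1 were seeded at 400 cells/well in medium containing 20 nM camptothecin, exposed to pin-transferred compounds, and grown at 37 °C for at least 48 hr. Viability was read as ATP luminescence.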
# LDHA block: blocks human lactate dehydrogenase A; P00338; purified LDHA, NADH/diaphorase-resazurin fluorescence; active compounds read low; 480,000 tested, 0.15% active; activity change, % (values are at about 110 or 230 µM); AID 1347041; in the data active means activity change below about -30%; inconclusive means mostly about -25% to -30%
#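 Enzyme activity of human lactate dehydrogenase 5 (2 nM; 0.06 mM NADH, 0.2 mM pyruvate, 5 min, RT) is measured via a resazurin/diaphorase fluorescence readout of residual NADH.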
# RORg inh: ROR gamma (mouse) transcription inhibition; AID 2551; Potency, µM (top dose mostly 53.6 µM), usual class: inhibitors; Drosophila S2 Gal4-RORgamma UAS-luciferase reporter, 20 h; 310,000 tested, 5.4% active; P51450; further: nearly all actives have a fitted effect of over 60% in size
# Target sequence (P51450 whole entry, looked up, the tested form may be a part): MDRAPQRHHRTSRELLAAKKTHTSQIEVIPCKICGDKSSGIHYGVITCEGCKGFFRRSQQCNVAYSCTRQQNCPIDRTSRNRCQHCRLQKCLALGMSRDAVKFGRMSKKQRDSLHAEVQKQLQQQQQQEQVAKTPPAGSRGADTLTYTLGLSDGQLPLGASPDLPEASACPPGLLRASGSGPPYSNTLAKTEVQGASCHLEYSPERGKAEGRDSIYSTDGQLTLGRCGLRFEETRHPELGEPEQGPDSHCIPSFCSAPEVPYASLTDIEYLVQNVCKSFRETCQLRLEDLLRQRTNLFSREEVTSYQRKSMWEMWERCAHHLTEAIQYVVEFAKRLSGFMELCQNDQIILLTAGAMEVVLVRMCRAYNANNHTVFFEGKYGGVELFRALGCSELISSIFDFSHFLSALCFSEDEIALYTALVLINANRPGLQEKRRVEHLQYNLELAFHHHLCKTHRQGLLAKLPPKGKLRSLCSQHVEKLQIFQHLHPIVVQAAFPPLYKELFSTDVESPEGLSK
#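 A Gal4/UAS one-hybrid system in insect cells: metallothionein-promoter Gal4–ROR gamma fusion plus Photinus luciferase reporter. Copper sulfate 700 uM final, 20 hr ambient incubation, luminescent detection after 10 min with reagent.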
# Gal4-VP16 FLuc: counter-screen for ROR gamma inhibitors: Gal4-VP16 reporter; AID 2546; Potency, µM (top dose mostly 53.6 µM), usual class: inhibitors; 310,000 tested, 3.5% active; Drosophila S2 Gal4-VP16 UAS-luciferase, luminescence, 20 h;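 further: Gal4-VP16 expression switched on by copper sulfate through the metallothionein promoter; nearly all actives have a fitted effect of over 50% in size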
# DT40 TDP1 no CPT: qHTS for Inhibitors of human tyrosyl-DNA phosphodiesterase 1 (TDP1): qHTS in cells in absence of CPT. DT40 Tdp1-/- hTDP1 cells, no CPT, ATP luminescence, 48 h. Potency, µM (top dose mostly 46.2 µM), hits mostly inhibitors. 420,000 tested, 15% active. AID 686978, 2013; further: nearly all actives have a fitted effect of over 55% in size
#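 Luminescent ATP content (CellTiter-Glo) served as the growth readout. Knockout chicken DT40 cells expressing human TDP1 were exposed to compounds without camptothecin for a minimum 48 hr at 37 °C.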
# IL-1B inflam inh: inflammasome signaling inhibition, IL-1 beta readout. activity change, % at 57.5 µM. 360,000 tested, 4.7% active. THP-1 LPS/ATP IL-1B secretion, AlphaLISA, 16 h; active compounds read low; in the data active means activity change below about -50%; inconclusive means mostly about -30% to -49%
#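 THP-1 cells pretreated 1 hr with compounds (up to 57.5 uM final), then stimulated with LPS (250 ng/mL final) plus ATP (1.25 mM final); secreted IL-1B measured by AlphaLISA after 16 hr, decreased signal indicating inhibition.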
# Hits are given with their value; – = inactive; ? = inconclusive; · = no result given; [ ] = remark or other dose. Unless noted, the call rests on the fitted dose curve; in most records, active means well fitted curve in the direction sought with a large enough effect; inconclusive means small, poorly fitted or top-dose-only effect, or another doubt; inactive means no such curve, though single readings can be large; an effect the other way counts as inactive or inconclusive.
SMILES,TDP1 cell CPT,LDHA block,RORg inh,Gal4-VP16 FLuc,DT40 TDP1 no CPT,IL-1B inflam inh
CC(C)C[C@H]1CNC(=S)N1C[C@H]1CCCN1C[C@H](Cc1ccc(O)cc1)N1C[C@H](Cc2ccc(O)cc2)N(CC2CCCCCC2)C1=S,4.6µM,–,·,·,6.5µM,?
O=C(NNC(=O)C1CC1c1ccccc1)NC1CCCCC1 (stereo unspecified),·,–,·,·,·,·
Cc1nn(-c2ccccc2)c(C)c1CCC(=O)N1CCN(S(=O)(=O)c2ccccc2C#N)CC1,·,–,·,·,·,·
O=C1C=C(O)c2cccc(O)c2C1=O,26µM,–,–,–,?,–
O=c1[nH]c(=O)n(Cc2ccccc2)c2nc(-c3ccc(Oc4ccc(F)cc4)c([N+](=O)[O-])c3)n(CCO)c12,16µM,–,?,–,18µM,–
COC(=O)c1ccc2nc(-c3cccc(Cl)c3)c(Cc3ccccc3OC)n2c1,16.4µM,–,·,·,23.1µM,–
O=c1oc2ccc(Br)cc2cc1-c1nc(-c2cccs2)no1,·,–,·,·,·,·
Cc1cccc(C)c1Nc1nnc(SCC(=O)Nc2ncc(C(F)(F)F)cc2Cl)s1,2.1µM,–,–,–,–,–
Cc1cccc(Cn2c(SCc3ccc(C(=O)NC4CCCCC4)cc3)nc3cccnc32)c1,–,–,·,·,–,·
Cc1cccc(C)c1NC(=O)c1ccc2ccccc2n1,·,–,·,·,·,·
COc1ccc(NC(=O)c2cc(C)nc3ccccc23)c(OC)c1,–,–,–,–,–,–
CC(C)(C)C(=O)NCCCc1nc2ccccc2n1CCCOc1ccc(Cl)cc1,6.5µM,–,–,–,8.2µM,-74
COc1ccc(-n2ncc(C(=O)N3CCN(C4CCCCC4)CC3)c2C2CCN(C(=O)OC(C)(C)C)CC2)cc1,?,–,·,·,21µM,·
CCC(C(=O)c1ccccc1)n1c(N2CCN(C)CC2)nc2c1c(=O)n(C)c(=O)n2C (stereo unspecified),·,–,·,·,·,·
COc1ccc(-c2cc(C(=O)NCc3cn(C)nc3C)c3ccccc3n2)cc1OC,15µM,–,–,–,?,–
CCN(Cc1nc2cc(Cl)ccc2c(=O)[nH]1)C(=O)c1cc(C2CC2)nn1-c1ccccc1,5.2µM,–,·,·,2.9µM,–
C/C=C/c1cccc(-c2nc(C(=O)NC3CCCC3)cc3c2[C@@H](CCO)N(S(=O)C(C)(C)C)C3)c1 (stereo partly specified),26µM,–,·,·,18µM,–
COc1ccccc1N1CCN(C(=O)c2ccco2)CC1,–,–,–,–,–,–
CC(Sc1n[nH]c(=O)n1C1CC1)C(=O)c1ccc(Br)cc1 (stereo unspecified),·,–,·,·,·,·
Cc1cccc(N2CCN(S(=O)(=O)c3ccc4c(c3)CC(C)N4C(=O)C3CC3)CC2)c1C (stereo unspecified),?,–,–,–,23.1µM,–
O=C(NC(=S)Nc1ccccc1N1CCCC1)c1ccc(-c2cccc([N+](=O)[O-])c2)o1,?,–,–,–,?,?
Cc1ccc(C2CC(c3ccccc3)=NN2S(C)(=O)=O)cc1 (stereo unspecified),·,–,·,·,·,·
COc1cc(OC)cc(-c2c(C#Cc3ccsc3)c3cc(-c4ccccc4OC)ccc3n2C)c1,?,–,·,·,–,–
O=C(C1CCCN(S(=O)(=O)c2ccccc2)C1)N1CCCCCC1 (stereo unspecified),–,–,–,–,16.4µM,–
CCCCNc1c(CC(C)C)nc2nc(C)cc(C)n12,16.4µM,–,·,·,23.1µM,–
SMILES,TDP1 cell CPT,LDHA block,RORg inh,Gal4-VP16 FLuc,DT40 TDP1 no CPT,IL-1B inflam inh
COC(=O)c1cn(CC(=O)N2CCC(C)CC2)c2ccccc12,·,–,·,·,·,·
CCCn1c2ccc(F)cc2c2n[nH]c(=S)nc21,·,–,·,·,·,·
CC(C)c1ccc(C2C3=C(CC(C)(C)CC3=O)NC3=C2C(=O)c2ccccc23)cc1 (stereo unspecified),20.6µM,–,–,–,?,?
C=C(C)c1cccc(C(C)(C)NC(=O)Nc2ccc(C)cn2)c1,18µM,–,–,–,18µM,–
CN1CCN(C(=O)/C=C/c2cn(-c3ccccc3)nc2-c2ccc3c(c2)OCCO3)CC1,–,–,–,–,–,-62
C=CC[C@@H](Cc1ccc(F)cc1)C(=O)OC[C@H]1CCCN1C(=O)[C@@H](CC=C)CC(=O)N[C@H](CO)Cc1ccccc1,?,–,·,·,?,–
CCC(=O)Nc1nnc(-c2ccccn2)o1,–,–,?,–,–,–
Cc1ccc(Cn2nc(C)c(C(=O)OCC(=O)c3cc(C)n(C)c3C)c2Cl)cc1,·,–,·,·,·,·
Cc1ccc(C(NC(=O)Cc2cccs2)C(=O)Nc2ccc(C(C)C)cc2)cc1 (stereo unspecified),16µM,–,·,·,?,·
CC(N)c1csc(NC(=O)Nc2cccc(C(F)(F)F)c2)n1 (stereo unspecified),?,–,·,·,?,-102
O=C(CCc1ccco1)NC1(C(=O)O)CCCCCC1,·,–,·,·,·,·
CCOc1ccc(N2C(=O)S/C(=C\c3ccc(O)c(OCC)c3)C2=O)cc1,–,–,–,–,16µM,-53
COc1ccc(C(=O)/C(=C/c2ccccn2)c2nc3ccccc3o2)cc1OC,·,–,·,·,·,·
CCN1C(=O)c2ccccc2Sc2ccc(C(=O)NCCCN3CCOCC3)cc21,–,–,–,–,–,–
CCC(=O)N1CCN(c2ccc(Cl)cc2NC(=O)c2ccc(N3CCCC3)c([N+](=O)[O-])c2)CC1,?,–,–,–,?,-51
O=[N+]([O-])c1cccc(OCCCN2CCC(Cc3ccccc3)CC2)c1,?,–,·,·,?,-73
Cc1ccc2c(Cl)cc(Cl)c(OCC(=O)N3CCCC3)c2n1,–,–,14µM,?,–,–
Cc1cccc(OCCCn2c(CCNC(=O)C(C)C)nc3ccccc32)c1,?,–,–,–,16µM,–
COc1ccc(NC(=O)C2(C)CCN2C(=O)c2ccccc2CCc2ccccc2)cc1OC (stereo unspecified),15µM,–,·,·,9.2µM,–
CC(C)CNc1nc(-c2ccc(S(=O)(=O)N3CCOCC3)cc2)cs1,·,–,·,·,·,·
N/C(=N/OC(=O)c1ccc(Cl)cc1)c1ncc([N+](=O)[O-])s1,16µM,–,–,–,21µM,–
O=C(Nc1cccc(S(=O)(=O)N2CCCCC2)c1)c1ccccc1NS(=O)(=O)c1ccc(F)cc1,?,–,?,?,21µM,–
CS(=O)(=O)Nc1cc(NC(=O)c2cc(-c3ccco3)on2)ccc1F,·,–,·,·,·,·
CN(NC(=O)Nc1ccccc1)c1cnn(C)c(=O)c1Cl,?,–,–,–,–,–
Cn1ccc2c(-c3ccc(C(F)(F)F)cc3)cc3c(c21)C1CCC3O1 (stereo unspecified),23.1µM,–,·,·,16.4µM,–
O=C(N=Nc1c(O)n(Cc2ccccc2)c2ccccc12)c1ccncc1,?,–,–,–,?,–
